# System: Vero E6 infected with SARS-CoV-2
# Assay: morphology score (similarity to uninfected cells); higher = more like uninfected cells
# Details: 24 h
row,SMILES,morphology score
1,COc1cc(-n2c(=S)[nH]c3ccccc3c2=O)c(Cl)cc1Cl [mdivi-1] (10 µM),-0.0304
2,CCOC(=O)Nc1ccc2c(c1)N(C(=O)CCN1CCOCC1)c1ccccc1S2 [moracizine] (10 µM),0.154
3,COc1cc2c(cc1O)C(CCc1ccc(Cl)cc1)N(C)CC2 (configuration not stated) (10 µM),0.298
4,CC(=O)N[C@H]1[C@H]([C@H](O)[C@H](O)CO)OC(C(=O)O)=C[C@@H]1NC(=N)N [zanamivir] (10 µM),0.113
5,NCCC(O)(P(=O)(O)O)P(=O)(O)O [pamidronate] (10 µM),0.09
6,N=C(N)NC(=O)c1cnccn1 [pyrazinoylguanidine] (10 µM),0.0685
7,O=C(O)/C=C/c1ccc(O)c(O)c1 [caffeic-acid] (10 µM),-0.0394
8,CC(C)N(CCCNC(=O)Nc1ccc(C(C)(C)C)cc1)C[C@H]1O[C@@H](n2cc(Br)c3c(N)ncnc32)[C@H](O)[C@@H]1O (10 µM),-0.0211
9,CC(=O)Nc1nc2c(Oc3cc(-c4ccc(C(F)(F)F)cc4)ncn3)cccc2s1 (10 µM),0.163
10,O=C1O[C@H]([C@@H](O)CO)C([O-])=C1O.[Na+] [sodium-ascorbate] (10 µM),0.159
11,CCCCCCCCCCCCCCC[C@@H](O)[C@@H](N)CO [safingol] (10 µM),-0.197
12,CC1(C)[C@@H](O)CC[C@]2(C)[C@H]3C(=O)C=C4[C@@H]5C[C@@](C)(C(=O)O)CC[C@]5(C)CC[C@@]4(C)[C@]3(C)CC[C@@H]12 [enoxolone] (10 µM),0.00688
13,Nc1nc2c(ccc3ccccc32)s1 (10 µM),-0.0747
14,CCCCCCCCCC(=O)OC1(c2ccc(Cl)cc2)CCN(CCCC(=O)c2ccc(F)cc2)CC1 [haloperidol-decanoate] (10 µM),0.166
15,CC(=O)OCC(=O)[C@@]12N=C(C)O[C@@H]1C[C@H]1[C@@H]3CCC4=CC(=O)C=C[C@]4(C)[C@H]3[C@@H](O)C[C@@]12C [Deflazacort (Calcort)] (10 µM),0.0216
16,NC(=O)c1cnc2[nH]ccc2c1N[C@@H]1[C@@H]2CC3C[C@H]1C[C@@](O)(C3)C2 (10 µM),0.174

row,SMILES,morphology score
1,c1ccc2sc(N3CCN(Cc4ccc5c(c4)OCO5)CC3)nc2c1 [2-[1-(4-piperonyl)piperazinyl]benzothiazole] (10 µM),0.00324
2,CC(C)(O)c1ccccc1CC[C@@H](SCC1(CC(=O)O)CC1)c1cccc(/C=C/c2ccc3ccc(Cl)cc3n2)c1 [montelukast] (10 µM),0.169
3,NCc1ccc(S(N)(=O)=O)cc1 [mafenide] (10 µM),0.136
4,CC(C)OC(=O)[C@H](C)N[P@@](=O)(OC[C@H]1O[C@@H](n2ccc(=O)[nH]c2=O)[C@](C)(F)[C@@H]1O)Oc1ccccc1 (10 µM),0.087
5,CC(C)(C)NCC(O)COc1cccc2[nH]c(C#N)cc12 (configuration not stated) [cyanopindolol] (10 µM),-0.0665
6,C/N=C(/NC#N)NCCSCc1csc(NC(=N)N)n1 [tiotidine] (10 µM),0.11
7,CCOC(=O)c1ccc(C#Cc2ccc3c(c2)C(C)(C)CCS3)nc1 [tazarotene] (10 µM),-0.0471
8,Sc1nc2ccccc2s1 [benzo[d]thiazole-2(3H)-thione] (10 µM),0.0522
9,CC(=O)Nc1ccc(CC(=O)O)cc1 [actarit] (10 µM),0.181
10,Cc1cc(NCCO)nc(-c2ccc(Br)cc2)n1 (10 µM),0.269
11,NC(=O)[C@@H](CC1CC1)[C@@H](CCC(F)(F)F)C(=O)N[C@H]1N=C(c2ccccc2)c2cccc(F)c2NC1=O (10 µM),0.179
12,CCOC(=O)c1ccc(-n2cc(Cc3cnc(OCC)nc3)c(=O)nc2SCc2ccc(F)cc2)cc1 (10 µM),0.18
13,CCc1[nH]c(=O)[nH]c1C(=O)c1ccncc1 [piroximone] (10 µM),0.142
14,CC(C)C[C@H](NC(=O)N1CCCCCC1)C(=O)N[C@H](Cc1cn(C)c2ccccc12)C(=O)N[C@H](Cc1ccccn1)C(=O)O (10 µM),0.257
15,CC[C@H](C)[C@@H]1NC(=O)[C@H](Cc2ccc(OC)cc2)NC(=O)CCCSC[C@@H](C(=O)N2CCC[C@H]2C(=O)N[C@@H](CC(C)C)C(=O)NCC(N)=O)NC(=O)[C@H](CC(N)=O)NC(=O)[C@H](CCC(N)=O)NC1=O [carbetocin] (10 µM),0.123
16,Cc1cccc(/C=C/c2ccccc2)n1 (10 µM),0.0753
